# PubChem BioAssay AID602254 (Broad Institute, 2012)
# The campaign covered roughly 1,000 compounds. Fewer than 10 were called active.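 The calls were made as follows: active = fitted half-maximal concentration no higher than twice the top valid tested dose, with signal falling; inconclusive = flat curve with 30 to 70% inhibition, or poor fit; inactive = the rest.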 Not all results are given here. Entries with a potency or affinity are not part of this list.
# Molecular target: Golgi-associated PDZ and coiled-coil motif-containing protein (Homo sapiens) (UniProt Q9HD26)
# Experiment: CAL PDZ domain peptide-binding inhibitors, dose response, biochemical, fluorescence polarization, untagged CAL PDZ, cherry-pick, set 2 (AID 602254);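 also: more negative means stronger blocking of peptide binding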
# Settings: Purified CAL PDZ, TMR peptide fluorescence polarization; series mostly up to 60 µM
row,Compound,outcome
1,CC(=O)c1ccc(OCc2cc(C(=O)NCCc3ccc(Cl)cc3)no2)cc1,inactive
2,Cc1c(C(=O)N2CCCCC2)c(S(=O)(=O)NCc2ccc(Cl)cc2)c(C)n1C,inactive
3,O=C(c1ccc(S(=O)(=O)NCC2CCCO2)cc1)N1CCN(c2ccccc2)CC1 (configuration not stated),inactive
4,O=C(Nc1cccc(C(=O)N2CCCCC2)c1)C1CC1,inactive
5,CCCN(CC(=O)Nc1ccccc1C)C(=O)CCCc1c[nH]c2ccccc12,inactive
6,O=C(COC(=O)Cc1c(F)cccc1Cl)NC(=O)c1ccccc1,inactive
7,Cc1ccccc1C(=O)NN1CCOCC1,inactive
8,COc1ccc(CN(C)C(=O)CNC(=O)CNC(=O)c2ccc(Cl)cc2Cl)cc1F,inactive
9,Cc1ccc(NC(=O)c2c(-c3ccccc3)noc2C)nc1,inactive
10,Cc1[nH]c2c(C(=O)N3CCCC(CCC(=O)NCc4ccccc4F)C3)cccc2c1C (configuration not stated),inactive
11,Cc1ccc(C(C)C)cc1OCCn1cncn1,inactive
12,COCC(C)N1CCC(Oc2cccc(C(=O)NCCc3ccccc3)c2)CC1 (configuration not stated),inactive
13,CC(=O)Nc1sc2c(c1C(N)=O)CCC2,inactive
14,CCOc1ccc(NC(=O)CN(C)S(=O)(=O)c2cccs2)cc1,inactive
15,CCCCCN1CSC(=S)N(Cc2ccccc2)C1,inactive
16,COc1ccc(/C=N/NC(=O)CNC(=O)c2ccncc2)cc1OC,inactive
17,O=C(Nc1ccccc1Cl)N1CCN(c2ccc3nnc(-c4ccccc4)n3n2)CC1,inactive
18,CC(=O)Nc1ccc(-c2cc(NC(C)=O)n(-c3ccccc3)n2)cc1,inactive
19,FC(F)(F)c1ccccc1NC(=S)N1CCCC1,inactive
20,COc1ccc(S(=O)(=O)N(C(C)=O)c2ccc3oc(=O)sc3c2)cc1,inactive
21,CCN(c1ccccc1)S(=O)(=O)c1ccc(C(=O)N2CCN(c3ccccc3)CC2)cc1,inactive
22,Cc1cc(C)c(C#N)c(Nc2cccc(C)c2C)n1,inactive
23,COc1ccc(Br)cc1CNc1ccc2[nH]c(=O)[nH]c2c1,inactive

row,Compound,outcome
1,Cc1ccc(OCC(=O)N2CCN(C(=O)c3cccs3)CC2)cc1,inactive
2,COc1ccccc1N(CC(=O)N1CCN(c2ccccc2)CC1)S(=O)(=O)c1ccc(C)cc1,inactive
3,O=S(=O)(c1ccccc1)N(CC(O)COc1ccccc1)c1ccccc1 (configuration not stated),inactive
4,CC(C)=C1C(=O)NN(c2cccc(Cl)c2)C1=O,inactive
5,O=C(c1ccc(-c2ccccc2)cc1)N1CCN(c2ccccn2)CC1,inactive
6,Cc1cc(Br)ccc1NC(=O)CN1CCN(c2ccccn2)CC1,inactive
7,COCC(=O)N1CCC(Oc2ccc(C(=O)NCc3cnc(C)cn3)cc2)CC1,inactive
8,Cc1ccc(S(=O)(=O)N(C)C)cc1NC(=S)N1CCc2ccccc21,inactive
9,C/C(CC(=O)Nc1ccc2c(c1)OCCO2)=N\NC(=O)COc1ccc(Cl)c(C)c1,inactive
10,COc1ccc(C(=O)NCC(=O)NCc2ccncc2)cc1,inactive
11,Cn1nc(C(=O)Nc2nc(-c3ccccn3)cs2)c2ccccc2c1=O,inactive
12,Cc1ccsc1C(=O)NNC(=O)c1cccc(S(=O)(=O)N2CCCC2)c1,inactive
13,Cc1ccc(C(=O)Nc2cccc(C(=O)N3CCOCC3)c2)cc1Cl,inactive
14,COc1ccc(OCC(=O)Nc2ccccc2C(=O)N2CCOCC2)cc1,inactive
15,O=C(Nc1ccccc1C(=O)O)c1cccc(N2C(=O)c3ccccc3C2=O)c1,inactive
16,Cc1cccc(OCCCn2c(CO)nc3ccccc32)c1,inactive
17,O=c1[nH]c2ccccc2cc1CN(CC1CCCO1)S(=O)(=O)c1ccccc1 (configuration not stated),inactive
18,COc1ccc(CC(=O)Nc2ccc(S(=O)(=O)Nc3cc(C)on3)cc2)cc1,inactive
19,COc1ccccc1N1CCN(/N=C/c2ccc(O)cc2O)CC1,inactive
20,O=C(Nc1ccnn1C1CCN(CC2CC=CCC2)CC1)c1ccccc1Cl (configuration not stated),inactive
21,COc1cccc(NC(=O)c2ccc3nsnc3c2)c1,inactive
22,O=C(NCCCN1CCOCC1)c1ccc2c(c1)N(Cc1ccccc1)CCS2,inactive
23,Cc1ccc(NC(=O)COc2ccccc2C(=O)NCCc2ccccc2)cc1,inactive

row,Compound,outcome
1,O=C(COC(=O)c1ccc(NC(=O)C2CC=CCC2C(=O)O)cc1)c1ccccc1 (configuration not stated),inactive
2,CCOC(=O)c1c(NC(=O)C2CCCCC2)sc2c1CCN(CC)C2,inactive
3,COc1ccc(CNc2ccc(-c3ccccc3OC)nn2)cc1,inactive
4,CN(C(=O)c1cccc(C(F)(F)F)c1)C1CCCc2ccccc21 (configuration not stated),inactive
5,Cc1n[nH]c(C)c1CCN(C)Cc1cn(C)nc1-c1ccc2c(c1)OCCO2,inactive
6,COc1ccc(NC(=O)CC(CC(=O)O)c2cc(OC)c(OC)c(OC)c2)cc1 (configuration not stated),inactive
7,Cc1ccc(NC(=S)N(CCCN2CCCC2)Cc2cccn2Cc2ccc(Cl)cc2)cc1C,inactive
8,O=C1CN(C(=O)COc2ccc(F)cc2Br)c2ccccc2N1,inactive
9,O=C(C1CC1)N1CCc2cc(S(=O)(=O)N3CCOCC3)ccc21,inactive
10,CS(=O)(=O)c1ccc(C(=O)NC2CCCc3ccccc32)cc1 (configuration not stated),inactive
11,COC(=O)c1ccccc1NC(=S)N1CCN(C2CCCCC2)CC1,inactive
12,Cc1ccccc1NC(=O)c1ccc(NC(=O)C2CCCO2)cc1 (configuration not stated),inactive
13,CC(NC(=S)NC(=O)c1ccccc1Br)c1ccccc1 (configuration not stated),inactive
14,COc1ccc(OC)c(-c2csc(NC(=O)c3ccc4c(c3)OCO4)n2)c1,inactive
15,CCN(Cc1cnn(C)c1)C(=O)C1CCC(=O)N(CCc2ccc(OC)cc2)C1 (configuration not stated),inactive
16,CC(=O)Nc1sc(NC(=O)c2ccc(C)cc2)nc1-c1cccs1,inactive
17,O=C(CNC(=O)c1ccccc1Cl)N/N=C/c1ccc2c(c1)OCO2,inactive
18,O=C(NCCc1ccccc1F)c1ccc2c(c1)OCCO2,inactive
19,CCc1nnc(NS(=O)(=O)c2ccc(N3C(=O)c4ccccc4C3=O)cc2)s1,inactive
20,Cc1cccc(NC(=O)CCNC(=O)c2ccc(Br)cc2)c1,inactive
21,COC(=O)c1cc(S(=O)(=O)NCCN2CCN(c3ccccc3F)CC2)c[nH]1,inactive
22,COc1ccc(CCNS(=O)(=O)c2ccccc2)cc1OC,inactive
23,CCOC(=O)N1CCN(C(=O)c2ccc3c(=O)n(-c4ccc(OC)cc4OC)c(=S)[nH]c3c2)CC1,inactive

row,Compound,outcome
1,COc1ccccc1/C=N/NC(=O)c1ccc2c(c1)OCO2,inactive
2,COc1ccccc1C(=O)Nc1cccc2nc(C)ccc12,inactive
3,O=C(Nc1ccc(F)cc1)C1CCCN1S(=O)(=O)c1cccc2nsnc12 (configuration not stated),inactive
4,Cc1ccc(N(C)C(=O)C2CCCN2S(=O)(=O)c2cccc3nsnc23)cc1 (configuration not stated),inactive
5,O=C(Nc1cccc(O)c1)c1ccc(NC(=O)C2CCCO2)cc1 (configuration not stated),inactive
6,CC(=O)Nc1ccc(NC(=O)COC(=O)COc2ccc3ccccc3c2)cc1,inactive
7,COc1ccccc1CNC(=O)COC(=O)CC1CC2CCC1C2 (configuration not stated),inactive
8,Cc1ccc(S(=O)(=O)Nc2c(C)n(C)n(-c3ccccc3)c2=O)cc1,inactive
9,C=CC(=O)NCc1ccc(-c2csnn2)cc1,inactive
10,CC(=O)NC(Cc1ccccc1)C(C)=O (configuration not stated),inactive
11,CCSc1nnc(NC(=O)CN2C(=O)NC3(CCCC3)C2=O)s1,inactive
12,COc1ccc(NC2CCCN(C(=O)c3csc(C(C)C)n3)C2)cc1 (configuration not stated),inactive
13,O=C1OC(CO)CN1Cc1ccccc1 (configuration not stated),inactive
14,O=S1(=O)c2c(F)cccc2OC(COCc2ccccc2)CN1C1CCCC1 (configuration not stated),inactive
15,Cc1ccc(C)c(N(CC(=O)N2CCCC2)S(C)(=O)=O)c1,inactive
16,COc1ccc(NC(=O)n2ncc3c(C)cccc32)cc1,inactive
17,O=C(O)c1c(-c2ccc(Cl)cc2)cn2ccccc12,inactive
18,O=C(NCc1ccncc1)C(=O)N/N=C/c1ccccn1,inactive
19,O=C(COC(=O)COc1ccc(Br)cc1)NCC1CCCO1 (configuration not stated),inactive
20,CCCCN1CC(COCc2ccccc2)Oc2cccc(F)c2S1(=O)=O (configuration not stated),inactive
21,COc1ccccc1C(=O)Nc1ccc2c(c1)nc(CN1CCCCC1)n2C,inactive
22,COC(=O)Cc1ccc(NC(=S)Nc2cccc(C)n2)cc1,inactive
23,O=C(CN1CCC(n2nnc3cc(C(F)(F)F)ccc32)CC1)Nc1ccc2c(c1)OCCO2,inactive

row,Compound,outcome
1,CCOC(=O)C(/C=N/c1cc(C)nn1-c1ccccc1)=C(\C)O,inactive
2,CCc1ccc(C(=O)NNC(=O)c2c(CC)noc2C)cc1,inactive
3,COc1ccc(/C=N/N2CCN(Cc3ccc(C)cc3)CC2)cc1Br,inactive
4,Cc1ccc(C(=O)NN2C(=O)c3ccc(S(=O)(=O)c4ccc(C(=O)O)cc4)cc3C2=O)cc1,inactive
5,CC(C)CNC(=O)NC(=O)COC(=O)COc1ccc(Cl)cc1Cl,inactive
6,COc1ccccc1C(=O)Oc1ccccc1C(=O)Nc1ccccc1,inactive
7,Cc1ccc2nc(NC(=O)COC(=O)c3ccncc3)sc2c1,inactive
8,O=C(O)Cc1sc(-c2ccc(Cl)cc2)nc1-c1ccccc1,inactive
9,Cc1noc(C)c1COc1cccc(C(=O)OC(C)C#N)c1 (configuration not stated),inactive
10,COc1ccc(CN2CCNC(=O)C2CC(=O)NC2CCCCCCC2)cc1OC (configuration not stated),inactive
11,CCC(C)(C(=O)NC1CCCCC1)N(C)C(=O)c1ccccn1 (configuration not stated),inactive
12,Cc1cc(CN(C)C(=O)C2CCC(=O)N(CCc3cccc(F)c3)C2)on1 (configuration not stated),inactive
13,Cc1onc(-c2c(Cl)cccc2Cl)c1C(=O)N1CCN(c2ncccn2)CC1,inactive
14,CC(C)c1ccc(S(=O)(=O)N2CCN(C(=O)c3cccc(F)c3)CC2)cc1,inactive
15,Cc1ccc(/C=N/N(C)S(=O)(=O)c2ccc(C)cc2)cc1,inactive
16,CCOc1ccc(NC(=O)CCN2CCN(S(=O)(=O)c3ccc(F)cc3)CC2)cc1,inactive
17,Cc1ccccc1C(=O)c1cccn1CC(=O)NCCC1=CCCCC1,inactive
18,COc1ccccc1NC(=O)C1CCN(C(=O)NCc2ccccc2)CC1,inactive
19,CCSc1ccccc1C(=O)NCCc1ccccc1,inactive
20,COc1ccc(C)cc1NC(=O)Cn1c(=O)oc2ccccc21,inactive
